As usually defined, the inhibition is the relative decrease from the control value, in per cent.

Out of some 1,900 compounds screened, about 15 (0.8%) were called active. The entries come from a sample that favours actives as a whole. A number with no mark means an inactive call.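 How the source made its calls: active means every replicate shows at least 50% inhibition; inconclusive means mean inhibition at least 50% but some replicate below; inactive means the rest.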

The target of this assay is DNA repair protein RAD52 homolog (Homo sapiens) (UniProt P43351). As to the kind of experiment: inhibition of RAD52-mediated strand annealing – biochemical, FRET, single point, primary screen (AID 651660).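 Further: 0% = median of neutral control wells and 100% = median of positive control wells.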 To be noted: Recombinant RAD52 ssDNA annealing, FRET fluorescence, 30 min; at 18.7 µM; stronger effect = higher value.
DNA repair protein RAD52 homolog (Homo sapiens), sequence (P43351 whole entry, looked up): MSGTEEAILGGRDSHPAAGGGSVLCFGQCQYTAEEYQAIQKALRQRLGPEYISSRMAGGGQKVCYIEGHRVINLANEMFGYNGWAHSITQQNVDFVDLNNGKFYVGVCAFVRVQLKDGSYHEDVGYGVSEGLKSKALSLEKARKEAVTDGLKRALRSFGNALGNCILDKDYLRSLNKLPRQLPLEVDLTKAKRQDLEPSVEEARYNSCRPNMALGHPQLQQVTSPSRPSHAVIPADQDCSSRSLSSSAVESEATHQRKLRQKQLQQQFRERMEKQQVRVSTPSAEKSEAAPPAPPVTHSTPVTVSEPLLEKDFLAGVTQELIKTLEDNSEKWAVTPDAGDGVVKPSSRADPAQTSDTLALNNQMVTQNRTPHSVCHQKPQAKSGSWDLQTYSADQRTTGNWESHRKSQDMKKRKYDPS
As for `O=C(O)c1ccccc1Nc1cccc(C(F)(F)F)c1`, the inhibition is -6.2%. Regarding `CC(C)CCn1c(N2CCc3ccccc3C2)nc2c1c(=O)[nH]c(=O)n2C`, the inhibition is -3.91%. The figure for `C1CCC(C(CC2CCCCN2)C2CCCCC2)CC1` (configuration not stated) is 62.5% (active). The figure for `CCn1c(N2CCN(CC(=O)c3c(C)n(C)c4ccc(OC)cc34)CC2)nc2c1c(=O)[nH]c(=O)n2C` is -1.17%; for `CSc1ccc2c(c1)N(CCC1CCCCN1C)c1ccccc1S2` (configuration not stated) it is 61.6% (active); for `CCc1cc(/C(Cc2ccccn2)=N\O)c(O)cc1O` it is -33.7%. As for `CCN(CC)c1ccc([C@H]2[C@@H]3CCCC[C@]3(O)CCN2CC(=O)NCc2ccco2)cc1`, the inhibition was -20.6%. With `COc1ccc(-c2coc3c(CN4CCOCC4)c(O)ccc3c2=O)cc1` the figure was 7.99%; with `O=C(O)c1ccc(-c2ccc(O)c(F)c2)cc1`, -3.36%; with `CC(C)CC1c2[nH]c3ccccc3c2CCN1C(=O)CCC(=O)N(C)C` (configuration not stated), -3.31%. With `COC(=O)c1cc(OC)c(OC)c(OC)c1[N+](=O)[O-]` the figure was -11.8%; with `CC(=O)N1CC2(C)CN(C(C)=O)CC(C)(C1)C2`, -4.54%; with `OC(CCCN1CCCCC1)(c1ccccc1)c1ccccc1`, 10.1%. The figure for `Cc1ccc2c(c1)c1c3n2CCCN(Cc2ccccc2)C3CCC1` (configuration not stated) is 3.99%; for `CN(C)CCCN1c2ccccc2CCc2ccc(Cl)cc21` it is 16%.

As to `O=C(N/C(=C/C=C\c1ccccc1)C(=O)N1CCOCC1)c1ccc(Br)cc1`, the inhibition is 8.04%. With `COc1cc(C2NCCc3c2[nH]c2ccccc32)ccc1OC(C)C` (configuration not stated) the figure was 1.55%. With `COc1cccc(/C=C/C(=O)c2c(O)cc(C)oc2=O)c1O` the figure was -38.5%; with `COC1(C)CC2C(CC1OC(=O)c1cc([N+](=O)[O-])cc([N+](=O)[O-])c1)C2(C)C` (configuration not stated), 2.54%. With `CC/C(=C(\c1ccc(O)cc1)c1ccc(OCCN(C)C)cc1)c1ccccc1` the figure was 76% (active). For `CN1CCN(CCCN2c3ccccc3Sc3ccc(C(F)(F)F)cc32)CC1`, the inhibition is 67.4% (active). In the case of `OC12CCCCC1C(c1ccc3c(c1)OCO3)N(Cc1cccc(F)c1)CC2` (configuration not stated), the inhibition is -0.832%. As to `COc1ccccc1N=CC1=C(O)CC(c2ccccc2)CC1=O` (configuration not stated), the inhibition is -25.4%. The figure for `O=C(CCCCCCCC(=O)c1ccccc1)c1ccccc1` is 2.66%.

`COc1ccc2c(=O)c(-c3cnn(-c4ccccc4)c3)c(C)oc2c1`: the inhibition was -8.23%. With `Cc1ccc2nc(N=C(N)N)nc(C)c2c1` the figure was 66.7% (active); with `Cn1c(=O)[nH]c(=O)c2c1ncn2CCN1CCOCC1`, -9.6%; with `COCCNC(=O)CSc1ccc(Cl)cc1`, -17.2%. The figure for `Cc1ccc2c(c1)C1(C(=O)N2)N2CCCC2C(C(=O)c2ccc3ccccc3c2)C12C(=O)Nc1ccccc12` (configuration not stated) is 8.82%; for `Cc1ccc2c(c1)C(O)(CC(=O)/C=C/C=C/c1ccccc1)C(=O)N2` (configuration not stated) it is -10.7%.

Consider `CC(OC(=O)c1cc(=O)[nH]c2ccccc12)C(=O)c1ccccc1` (configuration not stated), for which the inhibition was 1.44%. As for `CCOC(=O)c1c(O)c2c([nH]c1=O)CCCC2`, the inhibition is 2.81%. The figure for `CN1CCc2c(n(CC(O)CN(CCO)CCO)c3ccccc23)C1=O` (configuration not stated) is 11.3%; for `COC(=O)C1=CN(Cc2cccs2)C=C(C(=O)OC)C1c1cccc(Cl)c1` it is 11.7%. The figure for `OCCN(CCO)c1ccc2ccccc2c1` is -0.71%. On to `CCN(CC)c1ccc(C2=NNC(=O)CC2C)cc1[N+](=O)[O-]` (configuration not stated), for which the inhibition is -0.17%. As to `CC(=O)C1=C(Nc2ccc(C)cc2)CC(C)(O)C(C(C)=O)C1c1ccco1` (configuration not stated), the inhibition was -76.2%. With `Clc1ccc(OCCCN2CCCCC2)c(Br)c1` the figure was 5.3%; with `O=C(CS(=O)(=O)c1ccccc1)c1ccc2c(c1)OCCO2`, -0.895%. With `Cc1ccc2[nH]c(=O)c(Cc3ccccc3)c(O)c2c1` the figure was -9.59%; with `Cc1nc(N[C@@H](Cc2c[nH]c3ccccc23)C(=O)O)c2oc3ccccc3c2n1`, -19.8%. The figure for `COc1ccc2[nH]c(CN3CCN(CC(C)C)C(CCO)C3)c(C)c2c1` (configuration not stated) is -14.8%; for `c1ccc(Nc2cccc3c(Nc4ccccc4)cccc23)cc1` it is 51.9% (active). `CN(C)CCCN1c2ccccc2Sc2ccc(Cl)cc21`: the inhibition is 68.5% (active).

In the case of `Nc1ccc2nc(Cc3ccccc3)[nH]c2c1`, the inhibition was 33.4%. With `COc1ccc(C2CC(c3ccc([N+](=O)[O-])cc3)=NN2C(=O)c2ccccc2)cc1OC` (configuration not stated) the figure was -4.95%; with `OCCN(Cc1nc(-c2ccc3c(c2)OCO3)no1)Cc1cccs1`, 2.4%; with `O=C(OCC1OC2OC3(CCCCC3)OC2C2OC3(CCCCC3)OC12)c1ccccc1` (configuration not stated), -6.56%.

As for `Cc1ccc2nc(C)c3c(c2c1)OC(C(C)(Cl)Br)C3` (configuration not stated), the inhibition was 3.5%.

In the case of `O=C(/C=C/c1c[nH]c2ccccc12)c1cccc2ccccc12`, the inhibition was -25.7%. `CCOC(=O)c1cnc2ccc(C(=O)OC)cc2c1Nc1ccc2c(c1)OCCO2`: the inhibition was 0.862%.

In the case of `Cc1nc(NCc2ccco2)c(C#N)c2c1COC(C)(C)C2`, the inhibition was -36.8%.

The values above are taken from PubChem BioAssay AID651660 (Broad Institute, 2012).
